Measured values published in PubChem BioAssay.
Calls of active or inactive are those of the source.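 The calls were made as follows: active = compound raises insulin release from rat beta cells at 5 mM glucose, no numeric limit stated; inactive = the rest.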 Positions of bridges follow the written chain, without caps; N, C: chain ends. Non-standard residues stand in square brackets, D forms with d. Residues, ends and D or L forms follow the SMILES beside them. hArg = N=C(N)NCCCC[C@H](N)C(=O)O; Mpa = O=C(O)CCS
Also: reference of the scale not given here.

Assay: stimulators of nuclear beta-catenin in C2C12, primary screen, imaging, WNT3A-conditioned medium, mouse C2C12, NPC library (AID 1117326)
Details: stimulation, at 2 µM, stronger effect = higher value
`C/C(=C(/OCCOc1ccc(Cl)cc1)c1ccc(Cl)cc1Cl)n1ccnc1` showed a nuclear beta-catenin stimulation of 1.3%.
With `Cc1ccc(-c2ccccc2C#N)cc1` the nuclear beta-catenin stimulation was 6.2%.
`COc1cc(NS(=O)(=O)c2ccc(N)cc2)nc(C)n1` gave a nuclear beta-catenin stimulation of 10.1%.
`C=C(C)C(=O)OCC(O)CO` (stereo not drawn) showed a nuclear beta-catenin stimulation of 28.1%.
Molecule `CC(C)CCCC(C)CCCC(C)CCCCC(C)CCCC(C)CCCC(C)C` (stereo not drawn) has a nuclear beta-catenin stimulation of -0.8%.
In the case of `Cc1cc(O)c(C)c(C)c1O`, the nuclear beta-catenin stimulation is reported as -0.4%.
For `Cc1cc(O)c(Cl)c(C)c1Cl`, the nuclear beta-catenin stimulation was -0.1%.
Work on `C/C=C(/C(=C/C)c1ccc(OC(C)=O)cc1)c1ccc(OC(C)=O)cc1` yielded a nuclear beta-catenin stimulation of 2.9%.
`C=CCN1CCc2nc(N)sc2CC1` gave a nuclear beta-catenin stimulation of 1%.
With `COc1ccccc1OCC1CNC(=O)O1` (stereo not drawn) the nuclear beta-catenin stimulation was 0.2%.
Work on `O=P(O)(O)C(O)(Cc1cnc2ccccn12)P(=O)(O)O` yielded a nuclear beta-catenin stimulation of 1.4%.
`O=C(O)CNC(=O)c1ccccc1I` gave a nuclear beta-catenin stimulation of 1.7%.
For `CC(=O)Nc1ccc(OC(=O)c2ccccc2OC(C)=O)cc1`, the nuclear beta-catenin stimulation was 14%.
`CCN1CCCC1CN` (stereo not drawn) gave a nuclear beta-catenin stimulation of 1.8%.
Work on `CCOc1ccc(C(=O)OCCN(CC)CC)cc1` yielded a nuclear beta-catenin stimulation of -1.4%.
With `O=C(NCCc1c[nH]c2ccccc12)c1cccnc1` the nuclear beta-catenin stimulation was 1.7%.
Work on `CCC(Cc1c(I)cc(I)c(O)c1I)C(=O)O` (stereo not drawn) yielded a nuclear beta-catenin stimulation of 0.3%.
With `CC(O)CCCCn1c(=O)c2c(ncn2C)n(C)c1=O` (stereo not drawn) the nuclear beta-catenin stimulation was 3.3%.
With `C[C@]12C=CC(=O)C=C1[C@@H](F)C[C@@H]1[C@@H]2[C@@H](O)C[C@@]2(C)[C@H]1CC[C@]2(O)C(=O)CO` the nuclear beta-catenin stimulation was -0.6%.
For `NCC(=O)O`, the nuclear beta-catenin stimulation was 4%.
Work on `CCOCCn1c(C2CCN(CCc3ccc(C(C)(C)C(=O)O)cc3)CC2)nc2ccccc21` yielded a nuclear beta-catenin stimulation of 1.3%.
In the case of `C[C@H]1C[C@H]2[C@@H]3CCC4=CC(=O)C=C[C@]4(C)[C@@]3(Cl)[C@@H](O)C[C@]2(C)[C@@]1(O)C(=O)CO`, the nuclear beta-catenin stimulation is reported as 0.5%.
Work on `NC(=O)[C@@H]1CSSCCC(=O)N[C@@H](CCCCN=C(N)N)C(=O)NCC(=O)N[C@@H](CC(=O)O)C(=O)N[C@@H](Cc2c[nH]c3ccccc23)C(=O)N2CCC[C@H]2C(=O)N1` ([Mpa][hArg]GDWPC-NH2; disulfide 1-7) yielded a nuclear beta-catenin stimulation of 5.8%.
Work on `COC(=O)C1=C(C)NC(COC(N)=O)=C(C(=O)OC(C)C)C1c1cccc(Cl)c1Cl` (stereo not drawn) yielded a nuclear beta-catenin stimulation of 0.7%.
In the case of `C[N+](C)(CCOc1ccccc1)Cc1cccs1`, the nuclear beta-catenin stimulation is reported as 1.1%.
Molecule `O=C(O)c1[nH]n(-c2ccc(S(=O)(=O)O)cc2)c(=O)c1N=Nc1ccc(S(=O)(=O)O)cc1` has a nuclear beta-catenin stimulation of -1.1%.
`c1ccc(OCc2ccc(CCCN3CCOCC3)cc2)cc1` gave a nuclear beta-catenin stimulation of 0.3%.
`CCS(=O)(=O)c1ccc(OC)c(C(=O)OC)c1` showed a nuclear beta-catenin stimulation of -1.7%.
`COC(=O)/C=C(/C)N` gave a nuclear beta-catenin stimulation of 2.2%.
`N#CCC(=O)NN` showed a nuclear beta-catenin stimulation of 2.7%.
For `Nc1nc(-c2ccccc2)c(Br)c(=O)[nH]1`, the nuclear beta-catenin stimulation was 2.1%.
`CCCCCC=CCC=CCCCCCCCC(=O)OCC` gave a nuclear beta-catenin stimulation of -0.5%.
Work on `CCCCCCCC/C=C\CCCCCCCCN` yielded a nuclear beta-catenin stimulation of 2.6%.
In the case of `C/C(=C(\CCO)SS/C(CCO)=C(\C)N(C=O)Cc1cnc(C)nc1N)N(C=O)Cc1cnc(C)nc1N`, the nuclear beta-catenin stimulation is reported as -0.9%.
Work on `Cc1onc(-c2c(F)cccc2Cl)c1C(=O)Cl` yielded a nuclear beta-catenin stimulation of 0.5%.
Molecule `CSCC[C@H](N)C(=O)O` has a nuclear beta-catenin stimulation of 1.3%.
For `CCCCCC(N)=O`, the nuclear beta-catenin stimulation was 2.1%.
For `CCCCCCCCCCCCCCCCCCN(C)C`, the nuclear beta-catenin stimulation was -1.1%.
Work on `O=C(Cn1ccnc1[N+](=O)[O-])NCc1ccccc1` yielded a nuclear beta-catenin stimulation of 0.4%.

Assay: stimulators of insulin release from INS-1E, primary screen, cell-based, 5 mM glucose, NPC library (AID 1117329)
Details: rat INS-1E insulin secretion, at 10 µM, stronger effect = higher value
In the case of `C/C(=C(/OCCOc1ccc(Cl)cc1)c1ccc(Cl)cc1Cl)n1ccnc1`, the insulin secretion stimulation is reported as -0.7% (inactive).
In the case of `Cc1ccc(-c2ccccc2C#N)cc1`, the insulin secretion stimulation is reported as 0.25% (inactive).
With `COc1cc(NS(=O)(=O)c2ccc(N)cc2)nc(C)n1` the insulin secretion stimulation was 2.8% (inactive).
In the case of `C=C(C)C(=O)OCC(O)CO` (stereo not drawn), the insulin secretion stimulation is reported as 2.7% (inactive).
For `CC(C)CCCC(C)CCCC(C)CCCCC(C)CCCC(C)CCCC(C)C` (stereo not drawn), the insulin secretion stimulation was -1.6% (inactive).
For `Cc1cc(O)c(C)c(C)c1O`, the insulin secretion stimulation was 1.3% (inactive).
With `Cc1cc(O)c(Cl)c(C)c1Cl` the insulin secretion stimulation was -1.8% (inactive).
In the case of `C/C=C(/C(=C/C)c1ccc(OC(C)=O)cc1)c1ccc(OC(C)=O)cc1`, the insulin secretion stimulation is reported as 1.65% (inactive).
In the case of `C=CCN1CCc2nc(N)sc2CC1`, the insulin secretion stimulation is reported as -0.5% (inactive).
For `COc1ccccc1OCC1CNC(=O)O1` (stereo not drawn), the insulin secretion stimulation was 0.9% (inactive).
With `O=P(O)(O)C(O)(Cc1cnc2ccccn12)P(=O)(O)O` the insulin secretion stimulation was -0.3% (inactive).
In the case of `O=C(O)CNC(=O)c1ccccc1I`, the insulin secretion stimulation is reported as 0.3% (inactive).
In the case of `CC(=O)Nc1ccc(OC(=O)c2ccccc2OC(C)=O)cc1`, the insulin secretion stimulation is reported as 4.1% (inactive).
In the case of `CCN1CCCC1CN` (stereo not drawn), the insulin secretion stimulation is reported as 4.8% (inactive).
For `CCOc1ccc(C(=O)OCCN(CC)CC)cc1`, the insulin secretion stimulation was -0.6% (inactive).
For `O=C(NCCc1c[nH]c2ccccc12)c1cccnc1`, the insulin secretion stimulation was -2.7% (inactive).
For `CCC(Cc1c(I)cc(I)c(O)c1I)C(=O)O` (stereo not drawn), the insulin secretion stimulation was -0.2% (inactive).
In the case of `CC(O)CCCCn1c(=O)c2c(ncn2C)n(C)c1=O` (stereo not drawn), the insulin secretion stimulation is reported as 3.75% (inactive).
In the case of `C[C@]12C=CC(=O)C=C1[C@@H](F)C[C@@H]1[C@@H]2[C@@H](O)C[C@@]2(C)[C@H]1CC[C@]2(O)C(=O)CO`, the insulin secretion stimulation is reported as 0.8% (inactive).
In the case of `NCC(=O)O`, the insulin secretion stimulation is reported as -2.4% (inactive).
For `CCOCCn1c(C2CCN(CCc3ccc(C(C)(C)C(=O)O)cc3)CC2)nc2ccccc21`, the insulin secretion stimulation was -0.3% (inactive).
For `C[C@H]1C[C@H]2[C@@H]3CCC4=CC(=O)C=C[C@]4(C)[C@@]3(Cl)[C@@H](O)C[C@]2(C)[C@@]1(O)C(=O)CO`, the insulin secretion stimulation was 6.9% (inactive).
For `NC(=O)[C@@H]1CSSCCC(=O)N[C@@H](CCCCN=C(N)N)C(=O)NCC(=O)N[C@@H](CC(=O)O)C(=O)N[C@@H](Cc2c[nH]c3ccccc23)C(=O)N2CCC[C@H]2C(=O)N1` ([Mpa][hArg]GDWPC-NH2; disulfide 1-7), the insulin secretion stimulation was 3.95% (inactive).
For `COC(=O)C1=C(C)NC(COC(N)=O)=C(C(=O)OC(C)C)C1c1cccc(Cl)c1Cl` (stereo not drawn), the insulin secretion stimulation was 8.1% (inactive).
With `C[N+](C)(CCOc1ccccc1)Cc1cccs1` the insulin secretion stimulation was 2.65% (inactive).
With `O=C(O)c1[nH]n(-c2ccc(S(=O)(=O)O)cc2)c(=O)c1N=Nc1ccc(S(=O)(=O)O)cc1` the insulin secretion stimulation was 2.7% (inactive).
For `c1ccc(OCc2ccc(CCCN3CCOCC3)cc2)cc1`, the insulin secretion stimulation was 4.5% (inactive).
For `CCS(=O)(=O)c1ccc(OC)c(C(=O)OC)c1`, the insulin secretion stimulation was 0.9% (inactive).
With `COC(=O)/C=C(/C)N` the insulin secretion stimulation was -0.8% (inactive).
For `N#CCC(=O)NN`, the insulin secretion stimulation was -0.7% (inactive).
With `Nc1nc(-c2ccccc2)c(Br)c(=O)[nH]1` the insulin secretion stimulation was -0.7% (inactive).
For `CCCCCC=CCC=CCCCCCCCC(=O)OCC`, the insulin secretion stimulation was -1.8% (inactive).
For `CCCCCCCC/C=C\CCCCCCCCN`, the insulin secretion stimulation was -0.6% (inactive).
With `C/C(=C(\CCO)SS/C(CCO)=C(\C)N(C=O)Cc1cnc(C)nc1N)N(C=O)Cc1cnc(C)nc1N` the insulin secretion stimulation was 0.9% (inactive).
For `Cc1onc(-c2c(F)cccc2Cl)c1C(=O)Cl`, the insulin secretion stimulation was 1.1% (inactive).
With `CSCC[C@H](N)C(=O)O` the insulin secretion stimulation was 0.5% (inactive).
In the case of `CCCCCC(N)=O`, the insulin secretion stimulation is reported as -1.1% (inactive).
With `CCCCCCCCCCCCCCCCCCN(C)C` the insulin secretion stimulation was 0.9% (inactive).
In the case of `O=C(Cn1ccnc1[N+](=O)[O-])NCc1ccccc1`, the insulin secretion stimulation is reported as -1.9% (inactive).
